Laboratory results published in PubChem BioAssay (NCI).
The panel holds about 83,000 compounds, 20% with a hit somewhere; the sample as a whole holds those more often.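 Compound tested at a single concentration for 48 hours in 96-well plates; a percent growth value below 10 was scored as active.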 Values without a mark were called inactive. Calls of active or inactive are those of the source.

What was measured:
Assay in all cases: NCI-60 one-dose screen, 48 h (100 = growth as untreated, 0 = no growth, -100 = all killed)
Details in all cases: 10 µM unless noted
[1] = tested on: SK-MEL-2 melanoma
[2] = tested on: EKVX NSCLC
[3] = tested on: SN12C renal
[4] = tested on: UO-31 renal
[5] = tested on: TK-10 renal
[6] = tested on: ACHN renal
[7] = tested on: CAKI-1 renal
[8] = tested on: A498 renal
[9] = tested on: MOLT-4 leukemia
[10] = tested on: SR leukemia
[11] = tested on: RPMI-8226 leukemia
[12] = tested on: OVCAR-8 ovarian
[13] = tested on: OVCAR-5 ovarian
[14] = tested on: OVCAR-4 ovarian
[15] = tested on: SK-OV-3 ovarian
[16] = tested on: IGROV1 ovarian
[17] = tested on: OVCAR-3 ovarian
[18] = tested on: HS 578T breast
[19] = tested on: NCI/ADR-RES ovarian
[20] = tested on: CCRF-CEM leukemia

| Structure (SMILES) | growth [1] | growth [2] [%] | growth [3] | growth [4] | growth [5] | growth [6] | growth [7] | growth [8] | growth [9] | growth [10] | growth [11] | growth [12] | growth [13] | growth [14] | growth [15] | growth [16] | growth [17] | growth [18] [%] | growth [19] | growth [20] [%] |
| --- | --- | --- | --- | --- | --- | --- | --- | --- | --- | --- | --- | --- | --- | --- | --- | --- | --- | --- | --- | --- |
| Cc1ccc(-c2cc3c(cc2O)C2CCCCC2(N2CCOCC2)O3)cc1 (stereo not given) | 101% | 107 | 93.1% | 84.5% | 116% | 112% | 96% | 114% | 84.1% | 86% | 96% | 102% | 110% | 91% | 104% | 104% | 110% | 108 | 99.1% | – |
| CCN(CC)CCN1C(=O)c2c(c(C)c3c(oc4cc(O)ccc43)c2C)C1=O | 108% | 103 | 86.9% | 69.2% | -92.3% (active) | 49.5% | -92.5% (active) | 101% | -33.6% (active) | -25.3% (active) | -36.3% (active) | -62.6% (active) | -38.5% (active) | -34.4% (active) | 108% | 91.9% | -88% (active) | 87.7 | 78% | – |
| CCN1C(=O)N(CC)C2C1NN=c1s/c(=C\c3cccs3)c(=O)n12 (stereo not given) | 42% | 60.6 | 29.7% | 50.2% | 5.35% (active) | 42.2% | 35.4% | -12.4% (active) | – | – | 37.7% | 16.9% | 41.3% | 53.2% | 45.6% | 27.4% | -17.5% (active) | 22.5 | -16.5% (active) | 26.6 |
| COc1cc(-c2n/c(=C\c3c(O)[nH]c4ccc(Cl)cc34)cc3c2=Nc2ccccc2-3)cc(OC)c1OC | 36% | 38.6 | -27.5% (active) | -54.3% (active) | -7.12% (active) | -44.8% (active) | 13.2% | 52.4% | 10.2% | 0.372% (active) | 15.5% | 3.95% (active) | 88.6% | -41.8% (active) | -14.2% (active) | -18.3% (active) | -57.4% (active) | 20.9 | 15.1% | – |
| CCN(CC)CCN1CC(O)=C(c2nc(-c3ccc(Cl)cc3)cs2)C1=N | 100% | 82.8 | 64.5% | -24.7% (active) | 89.2% | 42.5% | 43.2% | 56.5% | 1.18% (active) | -4.58% (active) | 13.6% | 44.6% | 66.4% | 84.6% | 101% | 40.8% | 80.5% | 47.2 | 69.4% | – |
| O=C(/C=C/c1ccco1)c1ccc(Nc2nc(Nc3ccc(F)cc3)nc(Nc3ccc(Cl)cc3)n2)cc1 | 59.4% | 75.5 | 81.1% | 85.3% | 84% | 89.1% | 80% | 30.8% | -99.1% (active) | 0.269% (active) | 23.6% | 87.9% | 64.9% | 78.4% | 95.4% | 61.7% | 75% | 81.5 | 67.3% | – |
| CCc1c2c(nc3ccc(OC(=O)NCc4ccc(B5OC(C)(C)C(C)(C)O5)cc4)cc13)-c1cc3c(c(=O)n1C2)COC(=O)[C@]3(O)CC | -28% (active) | 35.3 | -0.279% (active) | -67.7% (active) | 0.387% (active) | -61.5% (active) | -43.3% (active) | -63.1% (active) | – | – | 10.1% | 4.49% (active) | -12.3% (active) | 6.46% (active) | -1.86% (active) | 11% | -24.7% (active) | 23.4 | -6.58% (active) | 19.8 |
| Oc1ccc(CN2CCC(N3CCOCC3)CC2)c2cccnc12 | -6.57% (active) | 59.4 | 11.8% | 14.5% | 30.6% | 12.8% | 43.2% | 71.1% | – | – | 7.8% (active) | 19% | 48.8% | 30.9% | 36.1% | 34.9% | 29.9% | 24.4 | 48.3% | 22.4 |
| CCN1C(=O)N(CC)C2Nn3c(s/c(=C\c4ccc(Cl)cc4Cl)c3=O)=NC21 (stereo not given) | 71.2% | 68.8 | 43.3% | 53.5% | 15.8% | 37.6% | 36.9% | 21.4% | – | – | 47.2% | 36.1% | 54.5% | 56.7% | 70.2% | 40.6% | 17.4% | 55.4 | 14.7% | 41.7 |
| CN1CCN(C(=O)c2c3c(n4ccccc24)C(=O)c2ncccc2C3=O)CC1 | 80% | 91.5 | 45% | 35.2% | 89.3% | 32% | 35.7% | 51.5% | 103% | 18% | 57.9% | 68% | 99.6% | 72% | 70% | 60% | 7.09% (active) | 52.5 | 71.5% | – |
| Cc1cc(Cl)ccc1Nc1nc(C(F)(F)F)ccc1C(=O)N/N=C/c1ccc(N(C)C)cc1 | -6.44% (active) | 26.3 | 57.7% | 22.7% | 25.8% | 24.6% | 22.6% | 34.7% | 12.8% | 17.4% | -26.1% (active) | 18.7% | 43.2% | 16% | 42.3% | 21% | 22.5% | 39.4 | 16.1% | – |
